Measurements published in PubChem BioAssay (NCI).
The panel holds about 79,000 compounds, 15% with a hit somewhere; the sample as a whole holds those more often. Rule as the data show it: active = growth inhibition above about 70%; inactive = the rest.

How the values were obtained:
[1] = NCI Yeast Anticancer Drug Screen. Data for the rad50 strain (AID 155);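 also: 0% = growth of vehicle-only cultures of the same strain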; settings: S. cerevisiae rad50 strain growth inhibition; at 50.0 µM; stronger effect = higher value
In short: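 Relative growth inhibition (compound vs vehicle) was measured in yeast with a defined repair-gene alteration.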

[2] = NCI Yeast Anticancer Drug Screen. Data for the mec2-1 strain (AID 157); settings: S. cerevisiae mec2-1 strain, at 50.0 µM, stronger effect = higher value
In short: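 Vehicle-treated cultures served as reference for growth inhibition of compound-exposed mec2-1 yeast.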

[3] = NCI Yeast Anticancer Drug Screen. Data for the sgs1 mgt1 strain (AID 161);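 also: 0% = growth of cultures given vehicle only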; settings: S. cerevisiae sgs1 mgt1 strain, at 50.0 µM, stronger effect = higher value
In short: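 Read-out: growth inhibition vs vehicle controls. Cells: mutant yeast strain deficient in DNA damage repair.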

[4] = NCI Yeast Anticancer Drug Screen. Data for the cln2 rad14 strain (AID 165);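 also: 0% = growth equal to vehicle treated cultures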; settings: S. cerevisiae cln2 rad14 strain, at 50.0 µM, stronger effect = higher value
In short: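 Each compound was tested on cln2 rad14 yeast. Inhibition of growth was calculated against vehicle-exposed controls.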

[5] = NCI Yeast Anticancer Drug Screen. Data for the bub3 strain (AID 167); settings: S. cerevisiae bub3 mutant strain, at 50.0 µM, stronger effect = higher value
In short: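 Screening used yeast with an engineered genetic alteration affecting cell cycle control. Compound-exposed cultures were compared with vehicle cultures, and reduced growth was taken as inhibition.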

[6] = NCI Yeast Anticancer Drug Screen. Data for the mlh1 rad18 strain (AID 175); settings: S. cerevisiae mlh1 rad18 strain growth inhibition; at 50.0 µM; stronger effect = higher value
In short: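 Vehicle-treated cultures served as the reference for growth inhibition in a yeast strain carrying DNA damage repair alterations exposed to each compound.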

Measured: growth inhibition

CCCCCCCCCCOc1ccc(OCCCCCCCCC)cc1
inactive: [1] 15.5% | [2] -15.8% | [3] 12.9% | [4] -45% | [5] -2.3% | [6] -11.9%

Nc1nc(N)nc(-c2ccccc2-c2nc(N)nc(N)n2)n1
inactive: [1] -5.65% | [2] -2.85% | [3] 3.45% | [4] -18% | [5] 14.2% | [6] 6.65%

COc1cc2c(cc1OCc1ccccc1)NC(=O)C2
inactive: [1] 0.5% | [2] 20.2% | [3] 12.8% | [4] -7.85% | [5] -18.9% | [6] -7%

CCc1cccc(C)c1NC(=O)C(=O)CC(=O)CCCO
inactive: [1] -37.6% | [2] 21.7% | [3] 27.6% | [4] -27.9% | [5] 0.05% | [6] 25.4%

CC1(C)OC2C(COCc3ccccc3)=CC(n3ccc(=O)[nH]c3=O)C2O1 (stereo not given)
inactive: [1] -8.3% | [2] -16.8% | [3] 1.7% | [4] -0.7% | [5] 10.1% | [6] 14.3%

COc1cc(C=Nc2ccc(N3CCOCC3)cc2)ccc1O
inactive: [1] -1.1% | [2] -3.45% | [3] -8.45% | [4] -18.6% | [5] 12.6% | [6] -1.25%

COC(=O)/C=C/C(=N/N(C)c1ccccc1)c1ccccc1
inactive: [1] 3.35% | [2] -0.2% | [3] 2.75% | [4] -49% | [5] 11% | [6] -5.15%

Cc1cc(S(=O)(=O)Nc2n[nH]c(N)n2)c(SCC(=O)O)cc1Cl
inactive: [1] -2.5% | [2] -0.3% | [3] -27.6% | [4] 8.55% | [5] 1.85% | [6] 18.9%

Cc1cc2nc(NN)[nH]c2cc1C
inactive: [1] 5.15% | [2] 7.15% | [3] -17.5% | [4] -10% | [5] -26.4% | [6] 22.1%

COc1ccc(NC(=O)Nc2ccc(SC)cc2)c(Cl)c1
inactive: [1] 0.75% | [2] 5.6% | [3] -2.8% | [4] -13.9% | [5] 19.5% | [6] 20.9%

CC(=O)[C@H]1CC[C@@H]2[C@]1(C)CC=C1[C@]23C=C[C@]2(C[C@@H](O)CC[C@]12C)C(C(=O)O)C3C(=O)O (stereo not given in full)
inactive: [1] 2.35% | [2] -18% | [3] -39.7% | [4] 4.2% | [5] -13.1% | [6] 7.25%

c1ccc2c(c1)ccc1cc3c(ccc4ccccc43)cc12
inactive: [1] 15.3% | [2] -11.3% | [3] 7.9% | [4] 13.2% | [5] 34.6% | [6] 12.4%

CC(C)(C)NC(NC(C)(C)C)=C(C(Cl)=C(Cl)Cl)[N+](=O)[O-]
inactive: [1] -2.1% | [2] -9.55% | [3] -6.15% | [4] 7.8% | [5] 12.7% | [6] -0.75%

CC(=O)C1(C)CCC2C3CCC4=CC(=O)CCC4=C3CCC21C (stereo not given)
inactive: [1] 32.1% | [2] 1.3% | [3] 50.9% | [4] 9.9% | [5] 34% | [6] 23.6%

CC[N+](C)(CC)CC[N+]1(C)CCCCCCC1
inactive: [1] 12.9% | [2] 5.45% | [3] 5.8% | [4] -40.6% | [5] 10.4% | [6] 15.6%

CC1(C)CCc2cc3c(O)c(-c4ccccc4)c(=O)oc3cc2O1
inactive: [1] -9.45% | [2] 2.15% | [3] -0.65% | [4] -17.2% | [5] -5.75% | [6] 7.45%

CCOC(=O)c1[nH]c(-c2ccc(OC)cc2)c(C(=O)OCC)c1-c1ccccc1
inactive: [1] 38.6% | [2] -4.7% | [3] 28.8% | [4] -0.2% | [5] 3.05% | [6] 24.1%

Nc1cc(S(N)(=O)=O)ccc1O
inactive: [1] 10.3% | [2] -11.6% | [3] -21.9% | [4] -10.6% | [5] -12% | [6] 12.4%

CCCc1nc2ccccc2c(=O)n1/N=C/c1ccc(Cl)cc1Cl
inactive: [1] -11.7% | [2] 0.4% | [3] 0.05% | [4] 3% | [5] -3.45% | [6] -3.4%

CCSC(SCC)C(NC(C)=O)C(OC(C)=O)C(OC(C)=O)C(COC(C)=O)OC(C)=O (stereo not given)
inactive: [1] 23.4% | [2] -3.25% | [3] -0.2% | [4] 8.25% | [5] -2.7% | [6] 10.6%
